We go through 17 compounds from PubChem BioAssay (NCATS).

SMILES strings stand for the structures. Records with an inconclusive call do not appear. Calls of active or inactive are those of the source. Unless noted, calls follow the shape of the dose curve; as a rule, active = well fitted curve in the direction sought with a large enough effect; inconclusive = small, poorly fitted or top-dose-only effect, or another doubt; inactive = no such curve, though single readings can be large; an effect the other way counts as inactive or inconclusive.

The nature of assay [1]: High-throughput drug toxicity screening in the BPDCN cell line Gen2.2 (AID 1224824; call rule not given here;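 also: cells exposed to compounds for 48 h before reading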). The settings on record: Gen2.2 BPDCN cells; at 45.8 µM (top of the series) unless noted. The essentials:
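Seed 500 exponentially growing Gen2.2 cells/well; add compounds by pin tool; incubate 48 h, 37 °C, 5% CO2; add CellTiter-Glo, 15 min RT; read luminescence. % activity vs DMSO (100%) and bortezomib (0%).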

Assay [2] in a line: High-throughput drug toxicity screening in the BPDCN cell line Cal-1 (AID 1224825; call rule not given here). The settings on record: Cal-1 BPDCN cell viability, qHTS; at 45.8 µM (top of the series) unless noted. A digest of the protocol: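 Exponentially growing Cal-1 cells, 500 per well in phenol red-free RPMI with 10% FBS, were exposed to compounds for 48 h at 37 °C, 5% CO2. Viability was read by CellTiter-Glo luminescence and normalised to DMSO (100%) and 9.2 uM bortezomib (0%).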
For orientation: qHTS replaces the single test concentration by a dilution series.

The nature of assay [3]: qHTS assay for measurement of the activity of small molecule inhibitors on Zika virus induced Caspase-3 activity in human iPSC derived neural progenitor cells (hNPCs) (AID 1224857). Also: % of control where 0% means no effect; nearly all actives have a fitted effect of over 65% in size. The essentials:
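Values are percent inhibition of virus-induced caspase-3/7 signal, scaled between uninfected cells and ZIKV-infected cells. Infection used 2 FFU/cell for 6 h after 1 h compound exposure.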

The nature of assay [4]: qHTS assay for measurement of the activity of small molecule inhibitors on Zika virus induced Caspase-3 activity in human astrocytoma cells (AID 1224859).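 Also: plate controls were ZIKV-infected untreated cells for no effect and uninfected cells for full effect.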 A digest of the protocol: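 Compound added 1 h pre-infection; ZIKV 2 FFU/cell on SNB-19 cells, 6 h, 37 C/5% CO2. Caspase-Glo 3/7 luminescence; values as % inhibition of ZIKV-induced caspase activity.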
Assay [5] is described as follows: qHTS Screen of the MIPE 4.0 Collection Against Ewings Sarcoma (RDES) (AID 1259252). Also: nearly all actives have a fitted effect of over 35% in size. Also: potency is read from the fitted curve at half-maximal effect. A digest of the protocol: (§1)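 Compound titrations go onto adherent log-phase cells 4 h after seeding, incubate 48 h at 37C, then CellTiter-Glo luminescence reports viability relative to DMSO and cell-free controls.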
Assay [6] can be described thus: qHTS Screen of the MIPE 4.0 Collection Against Ewings Sarcoma (TC71) (AID 1259253). Also: nearly all actives have a fitted effect of over 40% in size. Also: potency is read from the fitted curve at half-maximal effect. A digest of the protocol:
as §1

Assay [7] can be described thus: qHTS Screen of the MIPE 4.0 Collection Against Ewings Sarcoma (EW8) (AID 1259255). Also: nearly all actives have a fitted effect of over 35% in size. Also: potency is read from the fitted curve at half-maximal effect.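 As to viability: 100% = DMSO-treated cells and 0% = medium-only wells without cells.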 The essentials: as §1
The nature of assay [8]: qHTS Screen of the MIPE 4.0 Collection Against Ewings Sarcoma (TC32) (AID 1259256). Also: nearly all actives have a fitted effect of over 45% in size. Also: potency is read from the fitted curve at half-maximal effect. The essentials:
as §1

A short description of assay [9]: P-glycoprotein substrates identified in KB-3-1 adenocarcinoma cell line, qHTS therapeutic library screen (AID 1346986). Also: nearly all actives have a fitted effect of over 60% in size. The essentials:
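Resistance attributable to P-gp was assessed by comparing AC50 in KB-8-5-11 with parental KB-3-1 and by tariquidar reversal. Cells were exposed 72 h and viability read by CellTiter-Glo.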

Assay [10] can be described thus: P-glycoprotein substrates identified in KB-8-5-11 adenocarcinoma cell line, qHTS therapeutic library screen (AID 1346987). Also: nearly all actives have a fitted effect of over 65% in size. Also: potency is read from the fitted curve at half-maximal effect. The essentials:
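Steps: plate 500 KB-8-5-11 cells/well in DMEM + 10% FCS (colchicine removed); pin compounds in dose-response; incubate 72 h, 37 degree C, 5% CO2; add CellTiter-Glo, 5 min; read luminescence.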

For `CC(=O)N1CCN(c2ccc(OCc3nn(C)c(C)c3-c3cccc4c(CCCOc5cccc6ccccc56)c(C(=O)O)n(Cc5cccnc5)c34)cc2)CC1`, the cell viability, % of control (lower = more cytotoxic) in assay [1] stood at 36.4%. In addition, the viability (% of control) in [2] is 2.28%. Besides, the Potency result in assay [3], in [4], in [9] and in assay [10] was “inactive” throughout. The Potency in [5] is 0.332 µM (active); in [6], 1.18 µM (active); in assay [7], 3.72 µM (active); in assay [8], 0.743 µM (active).
Consider `Cc1cc(Nc2ncc3c(n2)N(C)C(=O)N(c2cc(NC(=O)c4cccc(C(F)(F)F)c4)ccc2C)C3)n(C)n1`, for which the cell viability, % of control (lower = more cytotoxic) in assay [1] was determined as 11.1%. For the same compound, the viability (% of control) in [2] came to 7.39%. Besides, the Potency entry in [3] and in assay [4] was “inactive” throughout. Further, the Potency in [5] was 0.418 µM (active); in assay [6] it was 0.372 µM (active); in assay [7] it was 0.833 µM (active); in [8] it was 0.418 µM (active).
On to `Cc1cncc2cccc(S(=O)(=O)N3CCCN(C(=O)CN)C[C@@H]3C)c12`, for which, in assay [1], the cell viability, % of control (lower = more cytotoxic) is 35.1%. The viability (% of control) in assay [2] came to 36.2%. Also, the Potency entry in [3] and in assay [4] was “inactive” in each case. Also, the Potency in assay [5] is 8.33 µM (active); in assay [6], 14.8 µM (active); in [7] it was 2.64 µM (active); in assay [8] it was 1.18 µM (active).
As for `CC(C)NC[C@@H](C(=O)N1CCN(c2ncnc3c2[C@H](C)C[C@H]3O)CC1)c1ccc(Cl)cc1`, in assay [1], the cell viability, % of control (lower = more cytotoxic) was 1.71%. Moreover, the viability (% of control) in assay [2] is 1.88%. In addition, the Potency result in assay [3], in [4] and in [10] was “inactive” throughout. Besides, the Potency in [5] was 4.69 µM (active); in assay [6], 11.8 µM (active); in assay [7], 1.66 µM (active); in assay [8], 2.64 µM (active).
Regarding `CC(=O)O[C@]1(C(C)=O)CC[C@H]2[C@@H]3C=C(C)C4=CC(=O)CC[C@]4(C)[C@@H]3CC[C@@]21C`, the cell viability, % of control (lower = more cytotoxic) in assay [1] was 5.55%. For the same compound, in assay [2], the viability (% of control) came out at 3.38%. The Potency result in assay [3], in assay [4], in assay [9] and in assay [10] was “inactive” each time. The Potency in [5] was 3.32 µM (active); in [6], 4.18 µM (active); in assay [7], 7.43 µM (active); in assay [8], 5.26 µM (active).
Regarding `COc1cc([C@@H]2c3cc4c(cc3[C@H](O)[C@H]3COC(=O)[C@@H]23)OCO4)cc(OC)c1OC`, the cell viability, % of control (lower = more cytotoxic) in [1] was determined as 21.3%. The viability (% of control) in assay [2] was 11.1%. Besides, the Potency result in [3] and in assay [4] was “inactive” in each case. Moreover, the Potency in assay [5] is 0.0743 µM (active); in assay [6], 0.187 µM (active); in assay [7], 0.105 µM (active); in assay [8], 0.0372 µM (active); in [10], 0.418 µM (active).
Regarding `Cc1noc(-c2ccc(CSCCC(=O)O)cc2)c1NC(=O)OC(C)c1ccccc1Cl` (stereo not given), the cell viability, % of control (lower = more cytotoxic) in assay [1] came to 157%. Further, in assay [2], the viability (% of control) is 103%. Also, the Potency result in assay [3], in assay [4], in assay [5], in assay [6], in [7] and in [8] was “inactive” each time. Also, the Potency entry in assay [9] and in [10] was “inactive” in each case.
With `OCc1ccccc1O[C@@H]1O[C@H](CO)[C@H](O)[C@H](O)[C@H]1O`, the cell viability, % of control (lower = more cytotoxic) in assay [1] worked out at 151%. Besides, the viability (% of control) in assay [2] was 108%. Also, the Potency result in assay [3], in assay [4], in [5], in [6], in assay [7] and in assay [8] was “inactive” in each case. Further, the Potency entry in assay [9] and in assay [10] was “inactive” in each case.
Turning to `Cc1ccc(-n2[nH]c(C)c(N=Nc3cccc(-c4cccc(C(=O)O)c4)c3O)c2=O)cc1C`, the cell viability, % of control (lower = more cytotoxic) in assay [1] was determined as 180%. For the same compound, the viability (% of control) in assay [2] worked out at 28.2%. Besides, the Potency entry in assay [3], in [4] and in [10] was “inactive” throughout. Also, the Potency in assay [5] is 18.7 µM (active); in [6], 11.8 µM (active); in assay [7] it was 18.7 µM (active); in assay [8] it was 6.62 µM (active).
Take `CCOC(=O)N1CCN([N+]([O-])=NOc2ccc([N+](=O)[O-])cc2[N+](=O)[O-])CC1`: in assay [1], the cell viability, % of control (lower = more cytotoxic) worked out at 17.4%. Besides, the viability (% of control) in assay [2] worked out at 13.5%. Moreover, the Potency result in [3], in assay [4], in assay [9] and in [10] was “inactive” throughout. For the same compound, the Potency in assay [5] was 16.6 µM (active); in assay [6] it was 10.5 µM (active); in assay [7] it was 3.32 µM (active); in assay [8], 3.72 µM (active).
For the compound `O=c1[nH]c(=O)n([C@H]2C[C@@H](O)[C@@H](CO)O2)cc1C=CBr`, the cell viability, % of control (lower = more cytotoxic) in assay [1] was determined as 164%. In assay [2], the viability (% of control) came out at 115%. For the same compound, the Potency entry in assay [3], in [4], in [5], in assay [6], in assay [7] and in [8] was “inactive” each time. Further, the Potency entry in assay [9] and in assay [10] was “inactive” in each case.
In the case of `COc1cc2c(Nc3ccc(Cl)c(Cl)c3F)ncnc2cc1OCC1C[C@@H]2CN(C)C[C@H]2C1`, in assay [1], the cell viability, % of control (lower = more cytotoxic) is 2.56%. For the same compound, the viability (% of control) in [2] was 2.8%. In addition, the Potency entry in [3] and in assay [4] was “inactive” in each case. For the same compound, the Potency in assay [5] was 14.8 µM (active); in [6] it was 10.5 µM (active); in assay [7] it was 11.8 µM (active); in assay [8], 13.2 µM (active); in assay [10] it was 18.7 µM (active).
With `OCCN1C[C@H](O)[C@@H](O)[C@H](O)[C@@H]1CO`, in [1], the cell viability, % of control (lower = more cytotoxic) was found to be 122%. Further, the viability (% of control) in assay [2] came to 103%. For the same compound, the Potency result in [3], in assay [4], in [5], in [6], in assay [7] and in assay [8] was “inactive” each time. For the same compound, the Potency entry in [9] and in assay [10] was “inactive” each time.
On to `O=C(C[C@@H]1CC=CCCC(=O)O[C@H](c2ccccc2)CNC1=O)NCc1ccc(Cl)cc1`, for which the cell viability, % of control (lower = more cytotoxic) in assay [1] stood at 17%. Besides, the viability (% of control) in assay [2] amounted to 94.4%. Moreover, the Potency result in assay [3], in assay [4], in assay [5], in assay [6], in assay [7] and in [8] was “inactive” in each case. Further, the Potency entry in [9] and in assay [10] was “inactive” throughout.
As for `O=C(CCCCCCC(=O)Nc1cccnc1)NO`, the cell viability, % of control (lower = more cytotoxic) in assay [1] turned out to be 20.5%. Moreover, the viability (% of control) in assay [2] was 10.1%. Moreover, the Potency entry in assay [3] and in assay [4] was “inactive” each time. The Potency in [5] was 2.96 µM (active); in assay [6], 5.26 µM (active); in [7], 2.64 µM (active); in assay [8], 5.26 µM (active); in assay [10], 18.7 µM (active).
Regarding `C[C@H]1C[C@H]2[C@@H]3CCC4=CC(=O)C=C[C@]4(C)[C@@H]3C(=O)C[C@]2(C)[C@@]1(O)C(=O)CO`, in assay [1], the cell viability, % of control (lower = more cytotoxic) was found to be 87.7%. Besides, the viability (% of control) in assay [2] stood at 108%. Also, the Potency entry in assay [3], in assay [4], in assay [5], in assay [6], in [7] and in assay [8] was “inactive” each time. Also, in assay [10], the Potency result is “inactive”.
As for `CC1(C)[C@H](O[C@H]2O[C@H](C(=O)O)[C@@H](O)[C@H](O)[C@H]2O[C@@H]2O[C@H](C(=O)O)[C@@H](O)[C@H](O)[C@H]2O)CC[C@@]2(C)[C@H]1CC[C@]1(C)[C@H]2C(=O)C=C2[C@H]3C[C@@](C)(C(=O)O)CC[C@]3(C)CC[C@]21C`, the cell viability, % of control (lower = more cytotoxic) in assay [1] is 153%. Also, the viability (% of control) in [2] was found to be 125%. The Potency entry in assay [3], in assay [4], in assay [5], in assay [6], in [7] and in assay [8] was “inactive” each time. The Potency result in assay [9] and in [10] was “inactive” in each case.
